Source: PubChem BioAssay (National Center for Advancing Translational Sciences (NCATS))
Cycloheximide cs: counter-screen for Shiga toxin inhibitors: cycloheximide protein synthesis inhibition | cell reporter, cycloheximide protein synthesis inhibition counterscreen | max response, % | actives 12% (n = 300,000) | AID 2314; in the data active = max response mostly above about 13%, no sharp cut-off; inactive = mostly below about 14%; also: read at 38.3 µM for the half of the compounds with a filed dose; 0% is about no effect
Tb PYK inh: blocks Trypanosoma brucei pyruvate kinase | Q57TT1 | TbPYK enzyme, Kinase-Glo Plus ATP luminescence, 45 min | Potency, µM (doses to about 76.8 µM), for inactives: at the top dose activity, negative = inhibition, actives largely listed as inhibitors | actives 0.12% (n = 410,000) | AID 624173; active = well fitted curve in the direction sought with a large enough effect; inconclusive = small, poorly fitted or top-dose-only effect, or another doubt; inactive = no such curve, though single readings can be large; an effect the other way counts as inactive or inconclusive; also: potency is read from the fitted curve at half-maximal effect; % is scaled to controls: 0 for no effect and ±100 for the full control effect; nearly all actives have a fitted effect of over 50% in size
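In this concentration-response screen, enzyme-free wells defined baseline while DMSO plates tracked drift. Each reaction combined TbPYK, substrate, compound and 130 uM ADP for 45 min at room temperature. Kinase-Glo Plus luminescence gave the signal.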
LmPK inhibitor: blocks Leishmania mexicana pyruvate kinase activity. AID 1721. Potency, µM (top dose mostly 57.5 µM), inactives show top-dose activity change, negative = inhibition, actives largely listed as inhibitors. purified LmPK, Kinase-Glo ATP luminescence, 1 h. actives 0.37% (n = 290,000). Q27686; active = well fitted curve in the direction sought with a large enough effect; inconclusive = small, poorly fitted or top-dose-only effect, or another doubt; inactive = no such curve, though single readings can be large; an effect the other way counts as inactive or inconclusive; also: potency is read from the fitted curve at half-maximal effect; % is scaled to controls: 0 for no effect and ±100 for the full control effect
Target sequence (Q27686 whole entry, looked up): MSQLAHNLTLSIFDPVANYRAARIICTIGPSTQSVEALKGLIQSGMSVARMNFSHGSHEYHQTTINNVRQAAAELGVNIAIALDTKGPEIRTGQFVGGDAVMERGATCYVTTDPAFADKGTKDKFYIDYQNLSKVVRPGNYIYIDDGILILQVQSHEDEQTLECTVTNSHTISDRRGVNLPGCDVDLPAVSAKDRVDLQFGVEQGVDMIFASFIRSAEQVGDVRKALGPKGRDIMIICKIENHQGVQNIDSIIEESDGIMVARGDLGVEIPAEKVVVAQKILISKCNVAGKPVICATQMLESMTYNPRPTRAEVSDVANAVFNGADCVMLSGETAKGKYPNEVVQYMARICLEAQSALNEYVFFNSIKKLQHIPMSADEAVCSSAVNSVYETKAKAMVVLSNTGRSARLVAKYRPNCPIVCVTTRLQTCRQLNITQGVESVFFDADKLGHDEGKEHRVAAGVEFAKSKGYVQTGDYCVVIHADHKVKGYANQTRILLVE
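ATP generated from ADP (0.1 mM) and PEP (0.5 mM) by 0.1 nM LmPK over 1 h at room temperature (pH 7.2 imidazole buffer) was detected by coupled luciferase luminescence. Values were normalized to uninhibited and no-enzyme wells.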
Shiga toxin inh: blocks Shiga toxin action in Vero cells | Vero cells, Shiga toxin protein synthesis inhibition reporter | inhibition, % at 38.7 µM | actives 9.2% (n = 290,000); in the data active = inhibition mostly above about 28%, no sharp cut-off; inactive = mostly below about 43%; also: 0% is about no effect
SARS PLP yeast: inhibitors of SARS-CoV papain-like protease in yeast; S. cerevisiae expressing SARS-CoV PLpro, growth rescue; Potency, µM (series often up to 32.9 µM), inactives show at the highest dose activity, positive = growth rescue, usual class: activators; actives 0.19% (n = 330,000); AID 485353; also: potency is read from the fitted curve at half-maximal effect; 0% is about no effect; nearly all actives have a fitted effect of over 55% in size
NS1 function inh: blocks influenza NS1 protein function; Potency, µM (titrated, usually from 46.1 µM), without a hit: at the top dose activity, positive = more growth; actives 0.4% (n = 270,000); AID 2326; also: potency is read from the fitted curve at half-maximal effect; actives are rising curves; nearly all actives have a fitted effect of over 50% in size
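Read-out: OD600 growth recovery of NS1-expressing budding yeast. Cells grown overnight at 30C in -URA glucose medium, washed, resuspended and diluted 1:100 in 2% galactose assay medium, pH 6.0. Same strain lacking NS1 served as positive control.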
Starred values were filed as active, the others as inactive; ? = inconclusive; / = not tested or not shown; [ ] = dose if it differs, or a comment. Many of the other results were omitted from the sample, so hits are more common in it than they were. Unless noted, calls follow the shape of the full dose curve.

SMILES	Cycloheximide cs	Tb PYK inh	LmPK inhibitor	Shiga toxin inh	SARS PLP yeast	NS1 function inh
CC1C/C(=N\NC(=O)c2cccnc2)CC(C)(C)C1 (centres undefined)	18*	-3%	3%	65	0%	/
CCC(C)(C)NC(=O)Cc1ccc(C)cc1	21*	5%	1%	83*	16%	-1%
CCOC(=O)Cc1csc(NC(=O)c2ccc(Cl)s2)n1	60*	12%	-4%	54*	-4%	-42%
O=c1c2ccccc2nc(COc2ccccc2)n1/N=C/c1ccc(O)c(O)c1	25*	-2%	-1%	19	-1%	-2%
Cc1ccc(C)c(OCc2cc(C(=O)N3CCOCC3)no2)c1	49*	-2%	3%	58*	-5%	-15%
O=C(c1ccc(CS(=O)c2cccc(Cl)c2)o1)N1CCN(c2ccccn2)CC1 (centres undefined)	24	5%	1%	-5	-4%	13%
Cc1ccccc1CS(=O)(=O)c1nnc([C@H](Cc2ccccc2)NC(=O)OC(C)(C)C)o1	40*	-5%	-1%	20	-37%	-150%
Cc1ccc(C(=O)Nc2ccc(NC(=O)c3cccs3)cc2)cc1[N+](=O)[O-]	8	-1%	0%	23	0%	-5%
COc1cc(C2/C(=C(\O)c3ccc4c(c3)OCCO4)C(=O)C(=O)N2Cc2ccco2)cc(OC)c1OC (centres undefined)	1	5%	1%	-12	-5%	10%
Cc1nn(-c2ccccn2)c(C)c1Oc1ccccc1O	9	-3%	7%	20	10%	-11%
Cc1ccc(-c2ccc(=O)n(CC(=O)NCCc3ccccc3)n2)cc1	/	3%	/	/	/	/
Cc1ccc(Cl)cc1NC(=O)c1ccccc1OCC(=O)N1CCOCC1	-1	2%	-7%	-11	-1%	-11%
CN1CCN(S(=O)(=O)c2cccc(C(=O)NC3(C)CCS(=O)(=O)C3)c2)CC1 (centres undefined)	/	-3%	/	/	1%	/
O=C(Nc1ccccc1)Nc1ccc(F)cc1F	40*	2%	-13%	96*	-1%	-7%
COc1ccc(CNC(=O)C2CC(c3ccccc3[N+](=O)[O-])=NO2)cc1 (centres undefined)	29*	3%	-4%	65*	?	10%
Cc1cc(NCCCn2ccnc2)n2ncc(-c3ccccc3)c2n1	9	-12%	-4%	18	-9%	-5%
Cc1ccc2c(=O)cc(C(=O)Nc3ccc(S(=O)(=O)Nc4nc(C)cc(C)n4)cc3)oc2c1	/	2%	/	/	/	/
COc1ccccc1NC(=O)c1oc2ccccc2c1NC(=O)c1ccc(S(=O)(=O)N(C)C)cc1	/	6%	/	/	/	/
CCN(CC)C(=O)c1ccc(COc2ccccc2Br)o1	17	-11%	3%	38	-2%	-63%
Cc1ccc(C(=O)NC2=NCCS2)cc1Cl	38*	-1%	-5%	44*	-7%	-24%
CC1=C(C(=O)OC(C)C)C(c2ccc(Cl)cc2)n2c(s/c(=C\c3ccc(OCC(=O)O)cc3)c2=O)=N1 (centres undefined)	-2	-2%	-2%	-4	1%	?
O=S(=O)(c1ccc(-c2cnc(C3CC3)o2)cc1)N1CCN(c2cccc(Cl)c2)CC1	/	1%	/	/	/	/
Cc1nc2ccc(NC(=S)NC3CCCCC3)cc2nc1C	42*	-5%	6%	102*	6%	/
CC(=O)N(C)c1ccc(NC(=S)Nc2ccccc2)cc1	1	4%	-1%	12	4%	13%
Cc1ccc(N(Cc2ccco2)C(=O)c2ccc(N3CCCCC3)c([N+](=O)[O-])c2)cc1	44*	-5%	5%	106*	-4%	26%
SMILES	Cycloheximide cs	Tb PYK inh	LmPK inhibitor	Shiga toxin inh	SARS PLP yeast	NS1 function inh
COc1ccc(CNC(=O)c2cc3cc4ccc(C)cc4nc3o2)cc1	/	-1%	/	/	/	/
COc1ccc(-c2cn3cccnc3n2)cc1F	44*	-4%	-9%	51*	-15%	-4%
CCOc1ccc(C(C(=O)NC2CCCC2)N(Cc2ccccc2)C(=O)c2nsc(Cl)c2Cl)cc1 (centres undefined)	15*	2%	-3%	11	?	1%
C=C(C)CN(CC)C(=O)c1ccc(OC2CCN(S(=O)(=O)N(C)C)CC2)cc1	38*	-7%	4%	55*	0%	1%
CCN(CCCCN1C(=O)c2ccccc2C1=O)c1ccc2c(c1)C(=O)N(C)C2=O	-1	4%	9%	-17	-1%	-17%
COc1ccc(CNC(=O)C[C@@H]2C[C@H]3c4cc(NC(=O)NC5CCCC5)ccc4O[C@H]3[C@H](CO)O2)cc1	/	5%	/	/	/	/
NC(=O)C(=O)N/N=C1\CCc2ccccc21	37*	-6%	1%	62*	0%	/
O=C(NCCc1ccccc1)c1ccc(-n2cnnn2)cc1	47*	3%	-7%	61*	0%	-2%
Oc1ccc2ccc3[nH]cnc3c2c1	53*	-1%	3%	74*	3%	1%
COc1cc(C(=O)OC2CC3CCC2(C)C3(C)C)ccc1OC(C)=O (centres undefined)	16*	-2%	7%	-4	-3%	-3%
COc1cc(NC(=S)NCc2cccs2)cc(OC)c1	7	-3%	-6%	-2	16%	7%
Cn1sc(=O)n(Cc2ccccc2)c1=O	-10	/	/	-9	/	/
Cc1cccc(NC(=O)c2ccc(Cl)c(S(=O)(=O)N3CCCC3)c2)n1	54*	-14%	-6%	59*	29%	-14%
O=C(CSc1nnc(-c2ccccc2)c(-c2ccccc2)n1)NC1CCCCC1	/	0%[15.4 µM]	/	/	/	/
CCC(C)NC(=O)c1ccc2c(c1)S(=O)(=O)c1ccccc1C2=O (centres undefined)	32*	-8%	-14%	14*	0%	27%
COC(=O)c1cnc(N2CCN(c3ccc(OC)cc3)CC2)c2ccccc12	/	3%	/	/	/	/
Nc1c(C(=O)CSc2ncccn2)c(=O)[nH]c(=O)n1C1CC1	/	4%	/	/	-1%	/
Cc1ccc(OCc2cc(C(=O)NCCn3cccn3)no2)cc1C	22	-3%	-8%	48*	2%	-28%
O=C(N/N=C/c1ccc(O)cc1)c1csc2c1CCCC2	47*	-4%	3%	57*	-6%	-1%
COc1ccccc1[C@@H]1C(c2ccccc2)=NN(c2ccc(Br)cc2)[C@H]1C(=O)N1CCOC1=O	-1	2%	/	45	17%	/
Brc1ccc(-c2ccc(/C=N/Nc3nncc(-c4ccccc4)n3)o2)cc1	-1	-8%	6%	-9	1%	5%
CC(=O)NC1=NN(C(C)=O)C(c2ccc(C)cc2)S1 (centres undefined)	3	-1%	-2%	-3	1%	8%
CCOC(=O)c1cnc(SCC#N)nc1N	7	30%	-1%	13	1%	-2%
COc1ccc(C(=O)NCc2cccnc2)cc1S(=O)(=O)N1CCCc2ccccc21	19*	-3%	-4%	30	-1%	-1%
Nc1ccc2oc(=O)c(-c3ccccc3)cc2c1	36*	-6%	1%	56*	-8%	2%
